Biological target: Hexose transporter 1 (Plasmodium falciparum) (UniProt O97467)
Assay: ST_JUDE_LEISH: Cytotoxicity at 2uM final concentration against transgenic Leishmania Mexicana promastigotes LmPfHT that are glucose transport deficient and complemented with the Plasmodium falciparum hexose transporter. Activity is measured by DNA content using SYBR green in vitro
Assay type: functional

SMILES | inhibition [%]
Cc1ccc(C(=O)NC2CCN(CCNC(=O)Nc3cc(C)nc4ccccc34)CC2)cc1 | 0.53
CC(NC(=O)c1ccc(O)c(-c2ccc(Cl)c(Cl)c2)c1)C(=O)NC1CCCCC1 (centres undefined) | 4.55
CC(C)(C)c1ccc(CN2CCCCC(NC(=O)c3cc(-c4ccccc4F)cs3)C2)cc1 (centres undefined) | -0.56
CC12CCC(C(=O)N(CC(O)Cn3c4ccc(Cl)cc4c4cc(Cl)ccc43)C1=O)C2(C)C (centres undefined) | 0.85
Fc1cccc(CNc2ncc(-c3ccsc3)c(-c3nccs3)n2)c1 | 1.96
Cc1cccc2nc(-c3ccc(-c4ccc(C(=O)NCCN5CCCC5)cc4)s3)[nH]c12 | 0.54
Cc1ccc(C(=O)N2CCN(Cc3nccs3)CC2)cc1 | -0.14
NS(=O)(=O)c1ccc(CNc2ccc3ncc(-c4ccc(Cl)cc4)n3n2)cc1 | 0.08
Fc1cccc(COc2ccc(Nc3ncnc4sc(C#CCNC5CCCC5)cc34)cc2Cl)c1 | 2.09
N#Cc1ccc(CN2CCC(Oc3ccc(NC(=O)c4ccco4)cc3Cl)CC2)cc1 | 1.94
O=C(Nc1cc(C(F)(F)F)ccc1N1CCOCC1)C(Cl)(Cl)Cl | 9.77
O=C(NCCNc1nc(NCCNC(=O)Nc2ccccc2)c2ccc(=O)n(-c3c(F)cccc3F)c2n1)Nc1ccccc1 | 1.99
COc1ccccc1CNC(=O)c1cc(C2CC2)nc2c1cnn2C(C)C | 11.5
O=C(Cc1cccc(Cl)c1)Nc1cccc(-c2c[nH]c3nc(Nc4cccc(OCc5ccccc5)c4)ncc23)c1 | 6.61
CC(=O)Nc1nc(C(=O)Nc2cccc(-c3ccc(-c4nc5cccc(C)c5[nH]4)s3)c2)cs1 | 11.9
CS(=O)(=O)NCCCNCc1cccc(-c2cccc(-c3nc4cc(F)ccc4[nH]3)c2)c1 | 1.37
O=C(CSc1nc2ccccc2c(=O)n1C1CC1)Nc1cc(C(F)(F)F)ccc1Cl | -2.91
COc1cccc(NC(=O)Cn2c(C)c(C(=O)C(F)(F)F)c3ccccc32)c1 | 1.7
Cc1ccc(-c2nc(N3CCN(C(=O)c4ccco4)CC3)c3ccccc3n2)cc1 | 0.57
Cn1cnc(CCNC(=O)c2cccc(-c3cccc(-c4nc5cc(C(F)(F)F)ccc5[nH]4)c3)c2)c1 | 1
Cc1nc(C)c(-c2ccc(Cl)cc2Cl)c(O)c1Br | 0.95
CCN(CC)CCNC(=O)/C(=C/C=C/c1cc2cc(Cl)c(Cl)cc2[nH]1)OC | -0.18
Nc1ncc(-c2cc3ccccc3o2)c(N)n1 | 2.51
CC(=O)Nc1nc(C(=O)Nc2cccc(-c3ccc(-c4nc5cc(F)ccc5[nH]4)cc3)c2)cs1 | 1.38
O=C(NC1CCC(CCN2Cc3cccc(C(F)(F)F)c3C2)CC1)c1cccc(-c2cccnc2)c1 (centres undefined) | 1.73

Biological target: Glucose transporter (Leishmania mexicana) (UniProt O61059)
Assay: ST_JUDE_LEISH: Cytotoxicity at 2uM final concentration against transgenic Leishmania Mexicana promastigotes LmGT2 that are glucose transport deficient and complemented with the L. Mexicana glucose transporter 2. Activity is measured by DNA content using SYBR green in vitro
Assay type: functional

SMILES | inhibition [%]
FC(F)(F)c1ccc2[nH]c(-c3ccc(-c4cccc(CNCC5CCCO5)c4)cc3)nc2c1 (centres undefined) | 2.68
Cc1cnc(C(=O)Nc2cccc(-c3csc(-c4nc5ccccc5[nH]4)c3)c2)cn1 | 3.93
CC(=O)N[C@H](C(=O)Nc1ccc(-c2ccc(-c3nc4cc(C(F)(F)F)ccc4[nH]3)s2)cc1)C(C)C | 4.22
COc1cc2nc(N3CCC(CNC(=O)c4ccc(-c5ccc(-c6noc(C)n6)cc5)cc4)CC3)nc(N)c2cc1OC | 41.6
CCOC(=O)C1CCN(CCOc2cc(NC(=O)/C=C/c3ccccc3Cl)ccc2Br)CC1 | 7.58
CCc1cn2c3c(cc(C(=O)N[C@@H](Cc4ccccc4)[C@H](O)CNC(C)(C)CCCC(C)C)cc13)N(C)S(=O)(=O)C2 | 0.85
c1csc(-c2nc(NCC3CCCO3)ncc2-c2ccsc2)n1 (centres undefined) | 3.35
CC1CCN(c2nc(C(=O)NCCc3ccc(Cl)c(Cl)c3)c(C(C)C)s2)CC1 | 2.67
CCC(=Cc1cccc([N+](=O)[O-])c1)C(=O)NCC1CCN(c2nc3cc(OC)c(OC)cc3c(=N)[nH]2)CC1 | 6.83
COc1ccc2nccc(NC(=O)N3CCC(NCCOc4cc(F)cc(F)c4)CC3)c2n1 | -0.77
Cc1ccccc1C1CCN(C2CCC(NC(=O)/C=C/c3ccc(C#N)cc3)CC2)CC1 (centres undefined) | 5.03
O=C(NCc1cccc2ccccc12)c1ccc(CNC2CCN(Cc3ccccc3)CC2)cc1 | 4.22
N#Cc1ccc(N2CCN(Cc3cccc(-c4cccc(-c5nc6cc(F)ccc6[nH]5)c4)c3)CC2)nc1 | 3.65
COc1ccc(-c2onc(C(F)(F)F)c2-c2ccc(Br)cc2)c(O)c1 | 1.56
Cc1ccc(C(=O)NC2CCN(CCNC(=O)Nc3cc(C)nc4ccccc34)CC2)cc1 | -1.45
CC(NC(=O)c1ccc(O)c(-c2ccc(Cl)c(Cl)c2)c1)C(=O)NC1CCCCC1 (centres undefined) | 5.71
CC(C)(C)c1ccc(CN2CCCCC(NC(=O)c3cc(-c4ccccc4F)cs3)C2)cc1 (centres undefined) | 0
CC12CCC(C(=O)N(CC(O)Cn3c4ccc(Cl)cc4c4cc(Cl)ccc43)C1=O)C2(C)C (centres undefined) | 0.38
Fc1cccc(CNc2ncc(-c3ccsc3)c(-c3nccs3)n2)c1 | 2
Cc1cccc2nc(-c3ccc(-c4ccc(C(=O)NCCN5CCCC5)cc4)s3)[nH]c12 | -0.1

SMILES | inhibition [%]
Cc1ccc(C(=O)N2CCN(Cc3nccs3)CC2)cc1 | -0.27
NS(=O)(=O)c1ccc(CNc2ccc3ncc(-c4ccc(Cl)cc4)n3n2)cc1 | -0.35
Fc1cccc(COc2ccc(Nc3ncnc4sc(C#CCNC5CCCC5)cc34)cc2Cl)c1 | 2.47
N#Cc1ccc(CN2CCC(Oc3ccc(NC(=O)c4ccco4)cc3Cl)CC2)cc1 | 7.81
O=C(Nc1cc(C(F)(F)F)ccc1N1CCOCC1)C(Cl)(Cl)Cl | 9.48
O=C(NCCNc1nc(NCCNC(=O)Nc2ccccc2)c2ccc(=O)n(-c3c(F)cccc3F)c2n1)Nc1ccccc1 | -0.37
COc1ccccc1CNC(=O)c1cc(C2CC2)nc2c1cnn2C(C)C | 8.12
O=C(Cc1cccc(Cl)c1)Nc1cccc(-c2c[nH]c3nc(Nc4cccc(OCc5ccccc5)c4)ncc23)c1 | 5.74
CC(=O)Nc1nc(C(=O)Nc2cccc(-c3ccc(-c4nc5cccc(C)c5[nH]4)s3)c2)cs1 | 8.32
CS(=O)(=O)NCCCNCc1cccc(-c2cccc(-c3nc4cc(F)ccc4[nH]3)c2)c1 | -0.27
O=C(CSc1nc2ccccc2c(=O)n1C1CC1)Nc1cc(C(F)(F)F)ccc1Cl | 2.43
COc1cccc(NC(=O)Cn2c(C)c(C(=O)C(F)(F)F)c3ccccc32)c1 | 2.26
Cc1ccc(-c2nc(N3CCN(C(=O)c4ccco4)CC3)c3ccccc3n2)cc1 | 0.1
Cn1cnc(CCNC(=O)c2cccc(-c3cccc(-c4nc5cc(C(F)(F)F)ccc5[nH]4)c3)c2)c1 | -2.49
Cc1nc(C)c(-c2ccc(Cl)cc2Cl)c(O)c1Br | 3.83
CCN(CC)CCNC(=O)/C(=C/C=C/c1cc2cc(Cl)c(Cl)cc2[nH]1)OC | -1.46
Nc1ncc(-c2cc3ccccc3o2)c(N)n1 | -0.11
CC(=O)Nc1nc(C(=O)Nc2cccc(-c3ccc(-c4nc5cc(F)ccc5[nH]4)cc3)c2)cs1 | 4.22
O=C(NC1CCC(CCN2Cc3cccc(C(F)(F)F)c3C2)CC1)c1cccc(-c2cccnc2)c1 (centres undefined) | 2.16
